Bioassay records from PubChem.
M1 PAM parental: nonselective calcium activators in parental CHO-K1 cells, primary screen, counter-screen for M1 PAM project, cell-based, Fluo-8 calcium fluorescence, full deck, 1536-well; ATP EC20; 0% at ATP EC20, 100% at ATP max; activation, % at 3 µM; hit rate 0.02% among 360,000;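 active = activation above the run cutoff, the mean activation of all test compounds plus 3 SD, cut at about 40% in these data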;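 also: peak over basal fluorescence ratio in a 140 s read after ATP addition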
M1 ag parental: counter-screen for M1 agonists: effect in parental CHO-K1 cells; hit rate 0.48% among 360,000; Fluo-8 calcium fluorescence; scaled to maximal ATP response, vehicle zero; activation, % at 3 µM; in the data active = activation above about 15%;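 also: untransfected CHO-K1 host cells lacking M1 receptor as counterscreen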
CHO-K1 Ca antag: counter-screen for M1 antagonists: effect in parental CHO-K1 cells; ATP-induced calcium, Fluo-8 fluorescence; inhibition, % at 3 µM; hit rate 0.6% among 360,000;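 active = inhibition above a per-plate cutoff, the plate's mean sample inhibition plus 3 SD, cut at about 24% in these data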;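 also: 0% = DMSO plus EC80 ATP and 100% = DMSO alone without ATP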
CHRM1 antagonist: human M1 muscarinic receptor antagonists, primary screen, CHO-K1 cells, Fluo-8 calcium fluorescence, 1536-well. AID 588852, 2011. hit rate 1.3% among 360,000. inhibition, % at 3 µM. CHO-K1 hM1, ACh EC80 antagonist. Muscarinic acetylcholine receptor M1 (Homo sapiens), P11229;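 active = percent inhibition above its own plate's cutoff, namely the mean of that plate's compound wells plus 3 SD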;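 also: peak over basal fluorescence ratio during 140 s after agonist addition; 0% = ACh EC80 plus DMSO and 100% = DMSO alone without agonist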
Target sequence (P11229 whole entry, looked up): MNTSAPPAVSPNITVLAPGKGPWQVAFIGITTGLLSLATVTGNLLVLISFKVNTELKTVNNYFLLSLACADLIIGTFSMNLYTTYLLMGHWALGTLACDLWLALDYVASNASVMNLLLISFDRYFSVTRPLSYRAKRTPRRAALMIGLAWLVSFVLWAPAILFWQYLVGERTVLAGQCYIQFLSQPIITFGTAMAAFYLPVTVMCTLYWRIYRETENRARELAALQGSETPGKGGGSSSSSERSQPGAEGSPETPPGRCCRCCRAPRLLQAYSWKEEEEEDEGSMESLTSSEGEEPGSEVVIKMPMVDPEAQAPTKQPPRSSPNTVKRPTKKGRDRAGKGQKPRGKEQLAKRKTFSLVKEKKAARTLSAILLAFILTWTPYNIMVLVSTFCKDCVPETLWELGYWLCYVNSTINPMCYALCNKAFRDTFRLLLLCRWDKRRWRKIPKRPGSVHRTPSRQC
M1 ag: human M1 muscarinic receptor agonists, primary screen, Fluo-8 calcium fluorescence, CHO-K1 cells, HTS | Muscarinic acetylcholine receptor M1 (Homo sapiens), P11229 | CHO-K1 hM1, agonist mode; 0% DMSO, 100% acetylcholine EC100 | activation, % at 3 µM | hit rate 0.33% among 360,000 | AID 588814, 2011;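 active = activation above the run's mean compound activation plus 3 SD, cut at about 16% in these data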;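 also: peak over basal fluorescence ratio within a 140 s kinetic read after compound addition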
CHRM1 PAM: human M1 muscarinic receptor positive allosteric modulators, primary screen, CHO-K1 cells, Fluo-8 calcium fluorescence, 1536-well. CHO-K1 hM1, ACh EC20; 0% = ACh EC20, 100% = maximal ACh. hit rate 0.088% among 360,000. AID 588819, 2011. activation, % at 3 µM; in the data active = activation above about 19%, passing the limit was not always enough
* marks the source's active call; other numbers are inactive results. Sampled rows, rich in hits. Any-hit rate of the full collection: about 2.3%.

SMILES | M1 PAM parental | M1 ag parental | CHO-K1 Ca antag | CHRM1 antagonist | M1 ag | CHRM1 PAM
CCCCNC(=O)C1(C)CCN1C(=O)c1cc(OC)ccc1Br (stereo not drawn) | 0 | 0 | -1 | -10 | -2 | 4
OCCC1CN(Cc2nc(-c3ccccc3)cs2)CCN1C1CCCC1 (stereo not drawn) | 12 | 0 | -6 | 45* | -7 | -24
CCOc1ccc(OCC)c(Nc2cc(C)nc3nc(C)nn23)c1 | -11 | 0 | 34* | -13 | 1 | 10
CCCCn1c(CN2CCN(C)CC2)nc2ccccc21 | 21 | 0 | -5 | 31* | -7 | -26
CC(=O)c1cccc(NC(=O)CN2C(=O)C(=O)N(Cc3ccco3)C2=O)c1 | 8 | 0 | -11 | 3 | -2 | -2
CCCCn1c(N)c(N(CCC(C)C)C(=O)c2cc(S(=O)(=O)N3CCOCC3)ccc2F)c(=O)[nH]c1=O | 6 | 0 | -2 | -31 | 2 | 21*
CCOC(=O)c1cnc2c(cnn2C)c1NCCCN(C)C | -7 | 0 | 33* | -8 | 0 | 8
Cc1ccccc1-n1nnnc1SC(C)C(=O)Nc1ccc(N2CCN(C)CC2)cc1 (stereo not drawn) | 5 | 0 | -8 | 51* | -5 | -21
CSc1ccc(CN2CCc3c([nH]c4ccccc34)C2)cc1 | 20 | 15* | -7 | -9 | -7 | 4
Cc1ccc(CC(=O)Nc2ccc(S(=O)(=O)Nc3nccc(C)n3)cc2)cc1 | 5 | -1 | -9 | -8 | 0 | 6
Cc1cccnc1C(NC(=O)C1CCN(Cc2ccc(Oc3ccccc3)cc2)CC1)c1ccccc1 (stereo not drawn) | 1 | 0 | 0 | 27* | -9 | -20
CCN1CCN(S(=O)(=O)c2ccc(S(=O)(=O)N(CC)Cc3ccccc3)cc2)CC1 | 10 | 22* | 6 | -4 | -6 | -6
Cc1ccccc1OCc1n(CC(=O)OC2CC(C)CCC2C(C)C)c2ccccc2[n+]1C (stereo not drawn) | 4 | 1 | 10 | 44* | -13 | -33
COc1ccc(CCn2c(C(C)C)nc3c(c(=O)c4ccccc4n3C)c2=O)cc1 | -10 | 2 | 17 | 39* | -10 | -31
CC(=O)N1CCN(c2nc3ccc([N+](=O)[O-])cc3s2)CC1 | -7 | 4 | -11 | -17 | 1 | 10
CCOc1ccc(NS(=O)(=O)c2cccc(C(=O)N(C)Cc3ccco3)c2)cc1 | -4 | 1 | -11 | 7 | -1 | -4
CCn1c(SCc2nc(-c3ccc(OC)c(OC)c3)no2)nnc1-c1cccs1 | 8 | 3 | 2 | 4 | -7 | -1
O=C(CN1CCN(c2ccccc2O)CC1)NC(c1ccccc1)c1ccccc1 | 10 | 0 | -3 | -3 | -6 | 6
O=C(c1ccc2nc[nH]c2c1)N1CCN(c2ncc(C(F)(F)F)cc2Cl)CC1 | -13 | 2 | -1 | 1 | 11 | 26*
CN(C)C(CNC(=O)c1ccc(S(=O)(=O)Nc2ccccc2)cc1)c1ccco1 (stereo not drawn) | 3 | 3 | -3 | 27* | -6 | -17
CC(=O)Nc1cccc(NC(=O)CCNC(=O)c2ccccc2)c1 | -2 | 0 | -10 | -5 | 1 | 13
CC(C)N1CCN(c2ccncc2S(=O)(=O)N2CCOCC2)CC1 | 16 | 0 | -9 | 48* | -6 | -20
COc1ccc(NC(=O)Oc2cc(C)ccc2C(C)C)cc1 | 19 | 0 | -15 | -20 | -6 | 0
CC(=O)c1sc(N/N=C\c2c(O)ccc3ccccc23)nc1C | -12 | 4 | -3 | -4 | 8 | 1
CCOC(=O)C1CCCN(C(=O)Nc2ccccc2)C1 (stereo not drawn) | -3 | 0 | -11 | 11 | 54* | -23
CN(Cc1ccccc1)c1nc(-c2cccc([N+](=O)[O-])c2)nc2ccccc12 | 10 | 0 | -7 | -2 | -2 | 4
